ELG1 DNA repair = qHTS screen for small molecules that inhibit ELG1-dependent DNA repair in human embryonic kidney (HEK293T) cells expressing luciferase-tagged ELG1. HEK293T ELG1-luciferase reporter, luminescence, 16 h; DNA damage induced by 5-fluorouridine. Potency, µM (highest dose often 46.1 µM), inactives show at the top dose activity change, negative = inhibition, usual class: inhibitors. 330,000 tested, 2.3% active; further: potency means the concentration at half of the fitted maximal effect; nearly all actives have a fitted effect of over 55% in size
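Quantitative HTS, concentration-response format. 2,000 cells/well co-treated with 5-fluorouridine and compound, 16 hr in 5% CO2 at 37 °C; ONE-Glo luminescence read after 30 min.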
HT1080-NT tox = qHTS for induction of synthetic lethality in tumor cells producing 2HG: qHTS for the HT-1080-NT fibrosarcoma cell line; HT-1080-NT fibrosarcoma viability, CellTiter-Glo ATP luminescence, 48 h; Potency, µM (doses to about 46.1 µM), for inactives: top-dose activity, negative = less viability, usual class: cytotoxic; 360,000 tested, 1.6% active; AID 686970, 2013;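 further: NT is the 2HG producing partner of a matched IDH1 knockdown line; potency means the concentration at half of the fitted maximal effect; 0% = DMSO-treated cells and -100% = media-only wells without cells; nearly all actives have a fitted effect of over 55% in size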
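Toxicity toward the 2HG-producing NT line was scored as %Activity, normalised to DMSO and no-cell wells, from CellTiter-Glo luminescence after 48 hours' treatment.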
TDP1 cell CPT = qHTS for Inhibitors of human tyrosyl-DNA phosphodiesterase 1 (TDP1): qHTS in cells in presence of CPT; AID 686979, 2013; Potency, µM (titrated, usually from 46.2 µM), without a hit: top-dose activity change, negative = growth inhibition, hits mostly inhibitors; 420,000 tested, 12% active; chicken DT40 Tdp1-/-;hTDP1 cells + 20 nM CPT, ATP luminescence, 48 h; further: potency means the concentration at half of the fitted maximal effect; nearly all actives have a fitted effect of over 55% in size
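Cell growth measured by CellTiter-Glo luminescence after a minimum 48 h, 37 C compound exposure with 20 nM CPT in Tdp1-knockout DT40 cells stably expressing hTDP1, seeded 400/well; qHTS titration format.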
DT40 TDP1 no CPT = qHTS for Inhibitors of human tyrosyl-DNA phosphodiesterase 1 (TDP1): qHTS in cells in absence of CPT; DT40 Tdp1-/- hTDP1 cells, no CPT, ATP luminescence, 48 h; Potency, µM (titrated, usually from 46.2 µM), for the others: top-dose activity change, negative = growth inhibition, actives largely listed as inhibitors; 420,000 tested, 15% active; further: potency means the concentration at half of the fitted maximal effect; nearly all actives have a fitted effect of over 55% in size
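Luminescent ATP content (CellTiter-Glo) served as the growth readout. Knockout chicken DT40 cells expressing human TDP1 were exposed to compounds without camptothecin for a minimum 48 hr at 37 °C.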
HT1080 IDH1KD tx = qHTS for induction of synthetic lethality in tumor cells producing 2HG: qHTS for the HT-1080-IDH1KD cell line. Potency, µM (series often up to 46.1 µM), for the others: top-dose activity, negative = toxicity, actives largely listed as cytotoxic. 360,000 tested, 2% active. HT-1080 IDH1 knockdown viability, ATP luminescence, 48 h;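 further: potency means the concentration at half of the fitted maximal effect; 0% = DMSO wells and -100% = cell-free medium wells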
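Luminescent ATP read-out (CellTiter-Glo, 10 min at room temperature) after 48 h compound exposure at 37 °C gave viability of IDH1-knockdown HT-1080 cells. Activity was normalised to DMSO and cell-free wells, then fitted as concentration-response curves.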
IL1B secr inh = qHTS for Inhibitors of Inflammasome Signaling: IL-1-beta AlphaLISA Primary Screen | activity change, % at 57.5 µM | 360,000 tested, 4.7% active | AID 743279, 2014 | THP-1 LPS/ATP IL-1B secretion, AlphaLISA, 16 h; stronger effect = lower value; in the data active means activity change below about -50%; inconclusive means mostly about -30% to -49%
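Secreted IL-1B measured by AlphaLISA bead assay after 16 h compound exposure of THP-1 cells; compounds (final up to 57.5 uM) added 1 h before LPS (250 ng/mL) and ATP (1.25 mM) stimulation; lower signal means less secretion.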
* marks the source's active call; other numbers are inactive results; ? = inconclusive; / = no result given; ! = not active in a repeat. In the library only some 19% were active in any assay of this set; here they are far more common. Unless noted, the call rests on the fitted dose curve; in most records, active means well fitted curve in the direction sought with a large enough effect; inconclusive means small, poorly fitted or top-dose-only effect, or another doubt; inactive means no such curve, though single readings can be large; an effect the other way counts as inactive or inconclusive. Unless noted, on the % scale 0 is the no-effect control and ±100 the full control effect.

SMILES | ELG1 DNA repair | HT1080-NT tox | TDP1 cell CPT | DT40 TDP1 no CPT | HT1080 IDH1KD tx | IL1B secr inh
COc1ccc(NC(=O)c2cccc(N3C(=O)C4CC=C(C)CC4C3=O)c2)c(OC)c1 (stereo not drawn) | ? | 3% | ? | 12µM* | 3% | 21
COc1ccc(/C=N/n2cnc3scc(-c4cccs4)c3c2=O)cc1OC | ? | 8% | 18µM* | ? | 20% | 8
Cc1[nH]c2ccccc2c1N=Nc1c(C)n(C)n(-c2ccccc2)c1=O | 13µM* | -7% | 21µM* | ? | 10% | -6
Cc1cc(NCc2ccc(Cl)cc2)n2cnnc2n1 | / | / | 21µM* | 8.2µM* | / | /
COc1ccccc1C(=O)NNC1=C(C(=O)C(F)(F)F)CCC1 | -22% | 3.5µM* | ? | ? | 2.2µM* | 83
COc1cc(O)c(C(C)=O)c2c1C=CC(C)(C)O2 | / | 4% | -11% | ? | 0% | 32
CCCn1c(CNS(=O)(=O)c2ccc(C)cc2)nc2ccccc21 | 0% | 4% | ? | ? | 1% | 37
Cc1ccc(NCc2nnc(SCC(=O)N3c4ccccc4Sc4ccccc43)o2)c(C)c1 | -3% | 3% | ? | ? | -1% | -16
CCc1nnc(NC(=O)CCC(=O)N2CCN(Cc3ccc(C)cc3C)CC2)s1 | -2% | -8% | ? | 18µM* | -12% | 33
COc1ccc(Oc2coc3cc(OC(=O)N4CCOCC4)ccc3c2=O)cc1 | ? | 4% | 16µM* | ? | -3% | 12
O=[N+]([O-])c1cccc(C=Nc2cc3c(cc2Br)OCCO3)c1 | 10% | -2% | 0% | -4% | -1% | -16
O=C(Cc1ccccc1)Nc1cccc(-c2nc3ncccc3o2)c1 | 12% | ? | -15% | ? | ? | -3
CC(C)(C)c1ccc(C(=O)NCCC(=O)Nc2ccc3c(c2)OCCO3)cc1 | ? | 5% | -29% | -26% | 4% | 4
CCCn1c(CCC(=O)Nc2cc(C(=O)OC)cc(C(=O)OC)c2)nc2cccnc21 | / | / | 29µM* | ? | / | /
COc1ccc(CCNC(=O)c2cc3c(-c4ccc(OC)c(OC)c4)nn(C)c3s2)cc1OC | / | / | 2.6µM* | 2.9µM* | / | /
O=C(N1CCOCC1)C1(S(=O)(=O)c2ccccc2)CC=CC1 | -3% | 9% | -19% | -10% | 7% | 12
N#C/C(=C\c1cccnc1)C(=O)Nc1ccc(Cl)cc1 | 0% | 0% | ? | 0% | -3% | 25
N=c1c(C(=O)NCCc2ccccc2)cc2c(=O)n3ccccc3nc2n1CCCN1CCOCC1 | 5% | -29% | -26% | 15µM* | -21% | -56*
Cc1ccc(Nc2c3c(nc4ccccc24)CCC3)cc1F | / | / | 21µM* | 16µM* | / | /
Cc1ccccc1-c1cc(C(=O)NCc2cccc(C(F)(F)F)c2)nn1CC1CC(c2cccc([N+](=O)[O-])c2)=NO1 (stereo not drawn) | -7% | 0% | ? | 23µM* | 3% | -1

High-throughput results from PubChem BioAssay.
